# Experimental data published in PubChem BioAssay AID1851 (National Center for Advancing Translational Sciences (NCATS), 2009).
# Hit rate of the full screen: of about 16,000 compounds, about 2,600 (16%) were called active. Not shown: some 20% with an inconclusive outcome. A selection follows. Unmarked numbers belong to inactive results. The call rests on the fitted dose curve; in most records, active means well fitted curve in the direction sought with a large enough effect; inconclusive means small, poorly fitted or top-dose-only effect, or effect the other way; inactive means no such curve, though single readings can be large or run the other way.
# Target: Cytochrome P450 2D6 (Homo sapiens) (UniProt P10635)
# Sequence (P10635 whole entry, looked up): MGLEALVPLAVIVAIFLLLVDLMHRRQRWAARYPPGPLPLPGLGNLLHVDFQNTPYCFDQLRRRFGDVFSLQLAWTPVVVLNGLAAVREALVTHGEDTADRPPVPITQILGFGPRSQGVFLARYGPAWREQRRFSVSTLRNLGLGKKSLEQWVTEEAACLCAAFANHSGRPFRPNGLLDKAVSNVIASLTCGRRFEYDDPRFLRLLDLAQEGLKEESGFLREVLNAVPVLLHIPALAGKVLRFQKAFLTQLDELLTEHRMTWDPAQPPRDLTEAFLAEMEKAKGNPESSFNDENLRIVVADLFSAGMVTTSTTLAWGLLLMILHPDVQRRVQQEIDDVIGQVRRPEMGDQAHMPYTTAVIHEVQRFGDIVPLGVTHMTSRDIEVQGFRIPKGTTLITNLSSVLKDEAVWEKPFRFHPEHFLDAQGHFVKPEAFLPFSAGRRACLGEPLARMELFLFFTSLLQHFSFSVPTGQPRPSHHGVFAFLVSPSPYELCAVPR
# Experiment: Cytochrome panel assay with activity outcomes
# Conditions: recombinant CYP, pro-luciferin dealkylation, luminescence, p450-cyp2d6; series mostly up to 57.1 µM; activity, negative = inhibition: at the top concentration
# On the % scale 0 is the no-effect control and ±100 the full control effect.
Structure (SMILES),"activity, negative = inhibition",AC50
COc1ncc2nc(-c3ccccc3)c(=O)n(C)c2n1,-1.94%,
COCC(=O)N1CCC2(CCN(Cc3ccncc3)CC2)CC1,,6.31 µM (active)
CN(C)c1ccc(/C=C2/C(=O)Nc3ccccc32)cc1,-1.67%,
CN1CCCN([C@@H](c2ccccc2)c2ccc(Cl)cc2)CC1,,0.251 µM (active)
CCCCCOc1ccc(NC(=O)C(=O)NCCC2=CCCCC2)cc1,-1.79%,
C[C@@]12CC(=O)[C@@H]3[C@@H](CCC4=CC(=O)CC[C@]43C)[C@@H]1CC=C2CC(=O)O,17.8% [at 11.4 µM],
CC(=O)Nc1ccc(NC2=Nc3ccccc3N3C2=Nc2c(c(C)nn2-c2ccccc2)C3c2ccccc2)cc1 (configuration not stated),-0.731%,
Clc1ccccc1-c1nc(NCc2cccnc2)c2ccccc2n1,,20 µM (active)
Cc1cccc(C(=O)NNC(=O)C2CCCO2)c1 (configuration not stated),-1.17%,
Cn1c(=O)n(CCC(=O)O)c2ccccc21,4.54%,
O=C(NCCOC(=O)c1ccc(C(=O)OCCNC(=O)c2cccnc2)s1)c1cccnc1,-19.5%,
O=C(Nc1ccc(Cl)cc1)NC1CCCCC1,-2.71%,
C(=Nc1cnc2ccccc2c1)c1ccc2ccccc2n1,1.16% [at 11.4 µM],
Cl/C(=C\n1cncn1)c1ccc(Cl)cc1Cl,-3.83%,
O=C(CN1C(=O)c2ccccc2C1=O)NC1(C(=O)O)CCCC1,2.83% [at 11.4 µM],
Cc1nc2cc(NC(=O)CSc3nc4c(C)cccc4cc3C#N)ccc2s1,-18.2%,
CCOC(=O)CNc1c(-c2ccccc2)nc2ccc(Cl)cn12,,7.94 µM (active)
COc1ncc2nc(-c3cn(C)c4ccccc34)c(=O)n(CCC#N)c2n1,-0.812%,
C[C@@H](C(=O)Nc1ccc2ccccc2c1)[C@@H]1C[C@@]1(C)[C@@H](NC(=O)Oc1ccc(F)cc1)c1ccccc1,3.54%,
C[C@H]1CC(C)(C)C[C@@](OCCN2CCCCC2)(c2ccccc2)C1,,0.631 µM (active)
Cc1cc2c(cc1C)NC(c1nc3ccccc3[nH]1)C1=C(CC(C)(C)CC1=O)N2 (configuration not stated),-11.2%,
COc1ccc2c(Cl)c(C(=O)NCCCn3ccnc3)sc2c1Cl,,0.631 µM (active)

Structure (SMILES),"activity, negative = inhibition",AC50
Cc1nc(SCC(=O)c2ccc(F)cc2)c([N+](=O)[O-])[nH]1,,10 µM (active)
O=c1c(-c2cccc(Cl)c2)nc2cncnc2n1-c1ccccc1,-20.1%,
CC(C)(C)c1ccc(OCC(=O)NNC(=O)CCc2ccccc2)cc1,-16.1%,
N#C/C(=C\c1ccccc1)c1nc2ncccc2[nH]1,-21%,
CCOC(=O)N1CCN(CC(=O)c2ccc3c(c2)CCN3)CC1,-23.3%,
CN(C)C(=O)c1ccc(-c2cncnc2NCc2cccnc2)cc1,-19.7%,
O=C(NC(=S)Nc1cccc(Cl)c1N1CCCCC1)c1ccco1,-24.3%,
CCn1c(-c2ccoc2C)n[nH]c1=S,4.15%,
CC(=O)Nc1ccc2nc(C3CCCCC3)[nH]c2c1,,12.6 µM (active)
O=C(NNC(=O)C1CCN(S(=O)(=O)c2ccc(Cl)cc2)CC1)c1ccc(Cl)cc1,-4.04%,
COC(=O)c1cccc(C(=O)Nc2ccc(C)cc2)n1,-7.78%,
COc1ccccc1NC(=O)CN1CCN(C2c3ccccc3-c3ccccc32)CC1,,0.0251 µM (active)
COCCN(C(=O)Nc1ccc(OC)cc1OC)C1CCN(C(C)=O)CC1,-19.1%,
CC(C)Oc1ccc2ccccc2c1C=O,-4.59%,
COc1cc2c(c(O)c1OC)C(=O)C(OC)CCC2 (configuration not stated),9.33%,
CCOC(=O)N/N=C1/C[C@@H](O)[C@@H](O)[C@@H]2[C@@H]3C(=O)N([C@@H](C)c4ccccc4)C(=O)[C@H]3CC[C@@H]12,0.427% [at 11.4 µM],
COc1ccccc1CNc1ncnc2ccc(-c3ccoc3)cc12,,3.16 µM (active)
CCCCNC(=O)NC1C(NC(=O)NCCCC)N(C)C(=O)N1C (configuration not stated),-4.61%,
Cc1nc(-c2cccc(NC(=O)c3cc4cc(Br)ccc4oc3=O)c2)cs1,26.4%,
O=C(CSCc1ccccc1Cl)NN1C(=O)c2ccccc2C1=O,-17.7%,
COc1ccc(-c2cc(C3CCN(c4cc(Cl)nc(N)n4)CC3)[nH]n2)cc1,-25.5%,
O=C(Nc1cccn2ncnc12)c1ccc(Cl)cc1Cl,2.48%,

Structure (SMILES),"activity, negative = inhibition",AC50
COCC(=O)Oc1c(S(=O)(=O)c2ccc(C)cc2)c(C)nn1-c1ccccc1,-6.87%,
C=CCN1C(=NC(=O)CC)SC2CS(=O)(=O)CC21 (configuration not stated),-2.84%,
C=CCn1c(SCC(=O)N2CC(=O)Nc3ccccc32)nc2scc(-c3ccccc3)c2c1=O,-13.4%,
COc1ccc(S(=O)(=O)N(CC(=O)N2CCCC2)Cc2ccccc2)cc1,-30.1%,
CC1=N/C(=C\c2ccc([N+](=O)[O-])cc2)C(=O)N1c1ccc(Br)c(C)c1,3.34%,
COCCNC(=O)Cn1cnc2ccc(S(=O)(=O)N3CCC(C)CC3)cc2c1=O,30.8%,
Cc1cc(=O)c2c(O)c(O)ccc2o1,-8.29%,
CCOc1ccc(N2C(=O)CN=C2Nc2ccccc2F)cc1,-7.99%,
Cc1cc(C2C(C#N)=C(N)OC3=C2C(=O)CC(C)(C)C3)c(C)s1 (configuration not stated),4.82%,
O=C(NC(N1CCCC1)C(Cl)(Cl)Cl)c1ccccc1 (configuration not stated),-26.8%,
O=C(c1ccccc1)[C@@H]1O[C@H]1c1ccc(-c2ccccc2)cc1,3.66%,
Cc1n[nH]c(C)c1S(=O)(=O)N1CCOCC1,13.9%,
CC(C)OC(=O)c1cccc(C(=O)Oc2ccc(Br)cc2)n1,17.4%,
Nc1nc2c(C(=O)NCc3cccs3)nnn2c2cccc(Cl)c12,6.61% [at 11.4 µM],
CC1=NNC(=O)C1CCC(=O)N/N=C\c1ccccc1[N+](=O)[O-] (configuration not stated),3.05%,
CCNc1ncc2nc(-c3cn(C)c4ccccc34)c(=O)n(Cc3ccc(F)cc3)c2n1,-8.85%,
COc1cccc(-c2nnc3sc(-c4ccc(C)cc4)nn23)c1,-3.08%,
N#CC(CC(=O)O)=C(c1ccccc1)c1ccccc1,9.93% [at 11.4 µM],
COc1ccc(-n2cnnc2)cc1,-10%,
CC1=C(C#N)C(Nc2ccc(Cl)cn2)(C(F)(F)F)C(=O)N1 (configuration not stated),-11.3%,
CCOC(=O)c1c(C)oc2c1c(C=NC1CCS(=O)(=O)C1)c(O)c1ccccc12 (configuration not stated),16%,
O=C(N1CCOCC1)N1CCN(c2ccccc2)CC1,22.2%,

Structure (SMILES),"activity, negative = inhibition",AC50
Nc1ccccc1CCCC(=O)O,-8.09% [at 11.4 µM],
N#CCCn1c(=O)c(-c2cccs2)nc2cnc(Oc3cccc(Cl)c3)nc21,3.98%,
COc1cccc(CNCCc2c[nH]c3ccccc23)c1OCc1ccccc1F,,0.282 µM (active)
Clc1ccc([C@H](Cn2ccnc2)OCc2csc3c(Cl)cccc23)c(Cl)c1,,5.01 µM (active)
O=C(CCS(=O)(=O)c1cccc2nsnc12)NC1CCCCC1,-19.1%,
COC(=O)c1cc(=O)n(C2CC2)c(=NC2CC2)s1,-4.17%,
O=C(c1ccco1)N1CCC2(CC1)CN(C(c1ccccc1)c1ccccc1)C2,,1.26 µM (active)
CCn1c(C)cc(/C=C2\NC(=O)N(Cc3ccc(Cl)cc3)C2=O)c1C,4.67%,
CN1C2C=C(N(CCc3c[nH]c4ccccc34)C(=O)c3ccc(Cl)cc3)CC1CC2 (configuration not stated),,0.398 µM (active)
Cn1cc(/C=C2/SC(=O)N(CC(=O)Nc3ccc4c(c3)OCO4)C2=O)c2ccccc21,-6.65%,
COCCNc1nc(-c2ccc(C(=O)N(C)C)cc2)nc2ccccc12,-9.46%,
O=C1CC(N2CCOCC2)C(=O)N1c1cccc(Cl)c1 (configuration not stated),-1.45%,
CN1CCN(c2nc(-c3ccccc3)cc(C(F)(F)F)n2)CC1,,17.8 µM (active)
COc1ccc(-n2c(CNc3ccc(C)cc3)nnc2SCC(=O)Nc2nc(-c3ccccc3)cs2)cc1,-1.16%,
CCCCOc1ccc(OC(=O)c2cccnc2)cc1,-25.1%,
Cc1cccc(-n2cccc2)c1C#N,4.73%,
CCn1nc(C(=O)Nc2ccccc2C)c(Cl)c1Cl,0.463%,
CCC/C=C(\CCC)C(NC(=O)c1cccs1)c1ccc(C(F)(F)F)cc1 (configuration not stated),4.02%,
c1ccc(CNc2ncncc2-c2ccoc2)cc1,,20 µM (active)
O=[N+]([O-])c1ccc(N2CCC(=NOCc3ccc(Cl)cc3)CC2)cc1,1.17%,
O=C(/C=C/c1cc2c(cc1Br)OCO2)NCc1ccc(Cl)cc1,-23.8%,
CO[C@H]1COC(=O)C/C=C\[C@@H](C)COC(=O)[C@@H](C)NC(=O)C/C=C\[C@@H]1C,1.11% [at 11.4 µM],

Structure (SMILES),"activity, negative = inhibition",AC50
COc1ccc(-n2c(C)nn(C)c2=O)cc1,-17.9%,
O=C1CSC2(CCN(CCCN3c4ccccc4Sc4ccc(Cl)cc43)CC2)N1,,0.631 µM (active)
CC1=C(C)/C(=N\OC(=O)/C=C/c2ccccc2)C=CC1=O,-17.9%,
CC(=O)C1=C(O)C=C(c2ccco2)CC1c1ccco1 (configuration not stated),-12.8%,
CN(C)c1ncc2nc(CCc3ccccc3)c(=O)n(CCC#N)c2n1,,2.51 µM (active)
N[C@@H](Cc1c[nH]c2ccc([N+](=O)[O-])cc12)C(=O)O,4.93% [at 11.4 µM],
CCSc1nnc(-c2ccccc2NC(C)=O)c(=O)[nH]1,-26.1%,
O=C(O)CCC/C=C\C[C@@H]1CO[C@H](C(F)(F)F)O[C@@H]1c1ccccc1O,-5.14%,
O=C(N/N=C/c1ccc2cccc(OCc3ccccc3)c2n1)c1ccc(Br)cc1,-17%,
N#CCCn1c(=O)c(-c2cc(F)cc(F)c2)nc2cnc(OCc3ccccc3)nc21,-6.84%,
O=C1CCCC=C1[C@H](O)c1ccc([N+](=O)[O-])cc1,-11.2% [at 11.4 µM],
O=C(SCc1cccc2ccccc12)c1ccc(Cl)cc1,-11.2% [at 11.4 µM],
Cc1ccc(CCN2CC(C(=O)NCCN3CCOCC3)CC2=O)cc1 (configuration not stated),-2.21%,
C=CCCC(=O)Nc1nc(C)c(-c2csc(Nc3ccc(Cl)cc3)n2)s1,,17.8 µM (active)
CCOC(=O)CSc1n[nH]c(-c2cccnc2)n1,20%,
O=C1CCC[C@@H](C(C(=O)OCc2ccccc2)C(=O)OCc2ccccc2)C1,-12.9% [at 11.4 µM],
CC1CN(C(=O)COc2ncnc3ccccc23)CC(C)O1 (configuration not stated),-0.13%,
COc1ccc(-c2nc3cnc(N4CCN(C)CC4)nc3n(C3CC3)c2=O)cc1,5.09%,
O=C(CN(c1ccccc1)S(=O)(=O)c1ccccc1[N+](=O)[O-])NN=C1CCCCCCC1,,4.47 µM (active)
